Values without a mark were called inactive. Results filed as inconclusive are left out. Active and inactive are the calls of the source. Unless noted, calls come from the whole dose curve; as a rule, active = well fitted curve in the direction sought with a large enough effect in the repeat runs; inconclusive = weak or mixed curves; inactive = no such curve, though single readings can be large; an effect the other way counts as inactive or inconclusive.

A short description of experiment [1]: qHTS RealTime-Glo MT Cell Viability Assay in HEK293 cells - 8 hour (AID 1224887). Note: top concentration of the series differs between compounds; nearly all actives have a fitted effect of over 50% in size. In a few lines: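 Luminescence readout at each listed time point; HEK293, 600 cells/well, RealTime-Glo MT reagent added with cells; compounds pinned (23 nL in DMSO) after 5 h at 37 C; continuous culture at 37 C.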
A general note: In qHTS, concentration-response curves come from the screen itself.

The nature of experiment [2]: A CellTox Green Cytotoxicity Assay to monitor cytotoxicity in HEK293 cells - 16 hour (AID 1224888). Note: nearly all actives have a fitted effect of over 35% in size. In a few lines: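 Read-out: fluorescence of a cell-impermeant cyanine dye staining DNA of dead cells, proportional to cytotoxicity. HEK293, 600 cells/well with reagent, compound (23 nL DMSO) added after 5 h; reads at 0, 8, 16, 24, 32, 40 h.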
A short description of experiment [3]: qHTS RealTime-Glo MT Cell Viability Assay in HepG2 cells - 0 hour (AID 1224889). Note: nearly all actives have a fitted effect of over 50% in size. The method in brief:
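HepG2 cells were seeded at 600 cells/well together with NanoLuc luciferase and a cell-permeant prosubstrate, preincubated 5 h at 37 C/5% CO2, then pin-dosed with compounds in DMSO. Nonlytic luminescence from viable cells was read at each time point.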

Experiment [4] is described as follows: A CellTox Green Cytotoxicity Assay to monitor cytotoxicity in HepG2 cells - 8 hour (AID 1224890). Note: nearly all actives have a fitted effect of over 45% in size. In a few lines: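 HepG2, 600 cells/well premixed w/ CellTox Green; 5 h settle, 37 C/5% CO2; pintool cpd add (DMSO); 37 C, 40 h; fluorescence read at 0, 8, 16, 24, 32, 40 h.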
Experiment [5] can be described thus: qHTS assay to identify small molecule antagonists of the estrogen receptor alpha (ER-alpha) signaling pathway using the BG1 cell line in the presence of 0.1 nM 17-beta-estradiol - cell viability counter screen (AID 1259241). Note: nearly all actives have a fitted effect of over 40% in size. The method in brief:
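In this screen, hormone-deprived VM7Luc4E2 cells were seeded at 4,000 per well, dosed with compound and 0.1 nM estradiol final, and incubated 22 hr at 37C and 5% CO2; fluorogenic live-cell protease signal reported viability.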

Experiment [6] in a line: qHTS assay to identify small molecule antagonists of the androgen receptor (AR) signaling pathway using the MDA cell line in the presence of 0.5 nM R1881 - cell viability counter screen (AID 1259242). Note: nearly all actives have a fitted effect of over 45% in size. The method in brief: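 Live-cell protease fluorescence, CellTiter-Fluor, 30 min at 37C. Cells: MDA-kb2, 3,000/well, preincubated 5 hr. Compounds plus 0.5 nM R1881 final, 16 hr, 37C, 0% CO2.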

Experiment [7] addresses Estrogen receptor (Homo sapiens) (UniProt P03372). Briefly: qHTS assay to identify small molecule antagonists of the estrogen receptor alpha (ER-alpha) signaling pathway using the BG1 cell line in the presence of 0.1 nM 17-beta-estradiol (AID 1259244). Note: nearly all actives have a fitted effect of over 50% in size. In a few lines:
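Luminescence after ONE-Glo (30 min, room temperature) measured ERE-luciferase activity in VM7Luc4E2 cells treated 22 h with compound and 0.1 nM final 17beta-estradiol as stimulator.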

Experiment [8] is described as follows: qHTS assay to identify small molecule HDAC inhibitors (AID 1259364). Note: potency is the fitted concentration of half-maximal effect.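 Note: wild-type HCT-116 cells with endogenous class I/II HDAC activity; nearly all actives have a fitted effect of over 45% in size.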 In a few lines:
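HCT-116 (wild type), 1,500 cells/well, overnight; compound 2 hr 37C 5% CO2; HDAC-Glo I/II reagent 30 min RT; luminescence readout.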

Experiment [9] is described as follows: qHTS assay to identify small molecule HDAC inhibitors - cell viability counter screen (AID 1259365). Note: series mostly up to about 92 µM; nearly all actives have a fitted effect of over 50% in size. The method in brief: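 Measured quantity is CellTiter-Glo luminescence from wild-type HCT-116 cells after compound incubation of 2hr at 37C, 5% CO2; reagent developed 30min at room temperature.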
Experiment [10] in a line: qHTS assay to identify small molecule agonists of the sonic hedgehog signaling (Shh) pathway - cell viability counter screen (AID 1259366). Note: nearly all actives have a fitted effect of over 50% in size. In a few lines: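 In quantitative high-throughput format, 3T3 Gli1-Luc cells were exposed to compounds for 24hr and multiplexed for viability using CellTiter-Fluor, incubated 1hr at 37C before the fluorescence read.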
A short description of experiment [11]: qHTS assay to identify small molecule antagonists of the sonic hedgehog signaling (Shh) pathway - cell viability counter screen (AID 1259367). Note: nearly all actives have a fitted effect of over 55% in size. The method in brief: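 Cytotoxicity was assessed in parallel with Shh reporter activity by measuring live-cell protease fluorescence (CellTiter-Fluor) in NIH/3T3 cells stably carrying Gli1-Luc, treated with compound under conditioned medium stimulation for 23 hr plus 1 hr reagent incubation.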

A short description of experiment [12]: qHTS assay to identify small molecule agonists of the sonic hedgehog signaling (Shh) pathway (AID 1259368; calls by dose curve;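 note: NIH/3T3-derived 3T3Gli1-Luc cells carrying a stable Gli1-driven firefly luciferase reporter; series mostly up to about 92 µM; nearly all actives have a fitted effect of over 15% in size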). In a few lines: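 Read-out: firefly luciferase luminescence from a Gli1 response element reporter stably integrated in NIH/3T3-derived 3T3Gli1-Luc cells, measured 30 min at room temperature after reagent addition. Compound exposure lasted 24 hr at 37 C, 5% CO2.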

Experiment [13] is described as follows: qHTS assay to identify small molecule antagonists of the sonic hedgehog signaling (Shh) pathway (AID 1259369; calls by dose curve; note: nearly all actives have a fitted effect of over 45% in size). The method in brief:
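Luminescence readout: firefly Luc under Gli1 response element in 3T3Gli1-Luc cells (NIH/3T3 clone). Antagonist mode, stimulation by conditioned medium; compound exposure 24hr at 37 C, 5% CO2.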

For experiment [14], the target named is Estrogen receptor beta (Homo sapiens) (UniProt Q92731). Briefly: qHTS assay to identify small molecule agonists of the estrogen receptor beta (ER-beta) signaling pathway (AID 1259377; active = well fitted activation curve with a large enough effect in the signal ratio in the repeat runs, not every such curve was filed as active; the % refers to the signal ratio). In a few lines:
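Reporter cells (HEK293T, ER-beta-UAS-bla) receive compounds or DMSO after a 6 hr pre-incubation. They then incubate 16 hr at 37C/5% CO2, and fluorescence from LiveBLAzer B/G substrate is measured after 2 hours at room temperature.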

Experiment [15] has the same target. Description: qHTS assay to identify small molecule antagonists of the estrogen receptor beta (ER-beta) signaling pathway (AID 1259378; active = well fitted inhibition curve with a large enough effect in the signal ratio in the repeat runs, not every such curve was filed as active; the % refers to the signal ratio). In a few lines:
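ER-beta-UAS-bla HEK293T (GripTite) cells in 2% charcoal-stripped FBS medium were preincubated 6 hr at 37C, dosed with compound, then stimulated with 1 nM E2 (final) for 16 hr; beta-lactamase reporter read by B/G FRET fluorescence after 2 hr substrate loading.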

The nature of experiment [16]: qHTS assay to identify small molecule agonists of the androgen receptor (AR) signaling pathway in the presence of an antagonist - cell viability counter screen (AID 1259379).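 Note: MDA-kb2 human breast cancer cells carrying an MMTV luciferase reporter; series mostly up to about 92 µM; nearly all actives have a fitted effect of over 25% in size.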 In a few lines:
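Viability counter screen: CellTiter-Fluor fluorescence, measured in the same wells as the luciferase read-out. MDA-kb2 cells, 3,000/well, with nilutamide at 3.0uM final and compounds at 15 concentrations, 16 hr at 37C, 0% CO2.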

Experiment [17] can be described thus: qHTS assay to identify small molecule agonists of the estrogen receptor beta (ER-beta) signaling pathway - cell viability counter screen (AID 1259380). Note: nearly all actives have a fitted effect of over 30% in size. The method in brief: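 Luminescence read-out (CellTiter-Glo, 30 min, room temp) taken in the same wells as the beta-lactamase reporter assay; ER-beta-UAS-bla HEK293T cells exposed to DMSO-dissolved compounds for 16 hr at 37C in 2% charcoal-stripped FBS medium.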

Estrogen receptor beta (Homo sapiens), sequence (Q92731 whole entry, looked up): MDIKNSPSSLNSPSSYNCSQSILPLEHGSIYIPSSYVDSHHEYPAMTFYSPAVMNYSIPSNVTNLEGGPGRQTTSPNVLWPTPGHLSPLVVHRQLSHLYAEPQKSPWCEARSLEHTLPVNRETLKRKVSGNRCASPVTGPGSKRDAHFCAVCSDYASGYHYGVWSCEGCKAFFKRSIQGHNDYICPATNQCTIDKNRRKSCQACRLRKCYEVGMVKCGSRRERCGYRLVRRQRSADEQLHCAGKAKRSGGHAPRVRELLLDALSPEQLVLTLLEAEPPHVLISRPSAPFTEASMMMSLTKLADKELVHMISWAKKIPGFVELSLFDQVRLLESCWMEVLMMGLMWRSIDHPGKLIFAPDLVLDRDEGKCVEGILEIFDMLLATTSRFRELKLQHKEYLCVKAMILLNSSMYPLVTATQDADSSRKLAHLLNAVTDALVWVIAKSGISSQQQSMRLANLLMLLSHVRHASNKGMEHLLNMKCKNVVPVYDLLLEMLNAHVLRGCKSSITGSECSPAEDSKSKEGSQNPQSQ
Estrogen receptor (Homo sapiens), sequence (P03372 whole entry, looked up): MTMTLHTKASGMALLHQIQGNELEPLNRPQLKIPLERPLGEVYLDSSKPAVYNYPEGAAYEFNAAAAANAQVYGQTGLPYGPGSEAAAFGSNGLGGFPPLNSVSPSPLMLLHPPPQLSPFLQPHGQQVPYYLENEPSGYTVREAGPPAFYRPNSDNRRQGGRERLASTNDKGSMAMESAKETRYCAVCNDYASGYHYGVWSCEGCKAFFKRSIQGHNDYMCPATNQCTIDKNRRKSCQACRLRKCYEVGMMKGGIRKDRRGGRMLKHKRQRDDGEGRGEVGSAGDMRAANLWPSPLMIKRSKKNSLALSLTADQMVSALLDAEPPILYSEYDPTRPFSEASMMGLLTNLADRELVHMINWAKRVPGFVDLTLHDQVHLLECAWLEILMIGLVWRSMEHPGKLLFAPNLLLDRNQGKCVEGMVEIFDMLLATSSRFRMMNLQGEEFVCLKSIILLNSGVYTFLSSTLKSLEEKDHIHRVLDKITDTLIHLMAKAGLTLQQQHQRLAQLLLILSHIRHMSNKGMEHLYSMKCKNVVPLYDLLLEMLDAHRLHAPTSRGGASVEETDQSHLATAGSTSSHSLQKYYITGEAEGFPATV

For `CCCCCCCCCCCCCCCCCC#N`, the Potency entry in experiment [1], in experiment [2], in experiment [3], in experiment [4], in experiment [8] and in [13] was “inactive” in each case. In addition, the Potency result in [14] and in [15] was “inactive” in each case. Besides, the outcome in experiment [5], in [6], in [7], in experiment [9], in experiment [10] and in [11] was inactive. Also, the compound was classed as inactive in [12], in experiment [16] and in [17].
On to `Cc1ccccc1C(N)=O`, for which the Potency result in experiment [1], in experiment [2], in experiment [3], in [4], in experiment [8] and in experiment [13] was “inactive” each time. Besides, the Potency entry in experiment [14] and in [15] was “inactive” throughout. Also, the result in [5], in [6], in [7], in experiment [9], in experiment [10] and in experiment [11] was inactive. Moreover, the call in [12], in [16] and in experiment [17] was inactive.
Regarding `CSc1cnccn1`, the Potency entry in [1], in [2], in [3], in experiment [4], in experiment [8] and in experiment [13] was “inactive” each time. Also, the Potency result in [14] and in experiment [15] was “inactive” throughout. The result in experiment [5], in experiment [6], in [7], in experiment [9], in experiment [10] and in experiment [11] was inactive. Besides, the compound was called inactive in experiment [12], in experiment [16] and in experiment [17].
Turning to `NCCOCCN`, the Potency result in experiment [1], in [2], in experiment [3], in [4], in experiment [8] and in [13] was “inactive” each time. In addition, the result in experiment [5], in [6], in experiment [7], in experiment [9], in experiment [10] and in experiment [11] was inactive. Besides, the compound was classed as inactive in experiment [12] and in experiment [16].
On to `CC(C)c1ccc(C=O)cc1`, for which the Potency result in [1], in experiment [2], in [3], in experiment [4], in [8] and in experiment [13] was “inactive” in each case. Also, the result in experiment [5], in experiment [6], in experiment [7], in experiment [9], in [10] and in experiment [11] was inactive. In addition, the outcome in experiment [12], in experiment [16] and in experiment [17] was inactive.
With `Cc1ccc2c(c1)C(=O)c1ccccc1C2=O`, the Potency entry in [1], in experiment [2], in experiment [3], in experiment [4], in experiment [13] and in experiment [15] was “inactive” each time. The outcome in experiment [5], in [6], in experiment [7], in [9], in experiment [10] and in experiment [11] was inactive. For the same compound, the result in [12] and in [16] was inactive. Besides, in experiment [8], the Potency was 1210 nM (active).
Consider `CC1(C)[C@H]2CC[C@](C)(C2)[C@H]1O`, for which the Potency entry in [1], in experiment [2], in experiment [3], in [4], in experiment [13] and in experiment [14] was “inactive” throughout. In experiment [15], the Potency result is “inactive”. The outcome in experiment [5], in experiment [6], in [7], in experiment [9], in experiment [10] and in experiment [11] was inactive. Further, the result in experiment [12], in experiment [16] and in experiment [17] was inactive.
`O=C1OCCO1`: the Potency result in [1], in [2], in experiment [3], in [4], in experiment [8] and in [13] was “inactive” throughout. The outcome in [5], in experiment [6], in [7], in [9], in [10] and in experiment [11] was inactive. The compound was called inactive in experiment [12], in experiment [16] and in [17].
